Values joined by “and” are separate entries in the source; they are usually repeats but may differ in a detail not shown here. Equal values may be shown once. Results filed as inconclusive are left out. Active and inactive are the calls of the source. Unless noted, calls follow the shape of the dose curve; as a rule, active = well fitted curve in the direction sought with a large enough effect; inconclusive = small, poorly fitted or top-dose-only effect, or another doubt; inactive = no such curve, though single readings can be large; an effect the other way counts as inactive or inconclusive.
Tests used:
[1] = target: ATP-dependent 6-phosphofructokinase (Trypanosoma brucei brucei) (UniProt O15648); experiment: qHTS Assay to Find Inhibitors of T. brucei phosphofructokinase: hit validation (AID 492961); also: potency is read from the fitted curve at half-maximal effect
Chain of ATP-dependent 6-phosphofructokinase (Trypanosoma brucei brucei) (O15648 whole entry, looked up): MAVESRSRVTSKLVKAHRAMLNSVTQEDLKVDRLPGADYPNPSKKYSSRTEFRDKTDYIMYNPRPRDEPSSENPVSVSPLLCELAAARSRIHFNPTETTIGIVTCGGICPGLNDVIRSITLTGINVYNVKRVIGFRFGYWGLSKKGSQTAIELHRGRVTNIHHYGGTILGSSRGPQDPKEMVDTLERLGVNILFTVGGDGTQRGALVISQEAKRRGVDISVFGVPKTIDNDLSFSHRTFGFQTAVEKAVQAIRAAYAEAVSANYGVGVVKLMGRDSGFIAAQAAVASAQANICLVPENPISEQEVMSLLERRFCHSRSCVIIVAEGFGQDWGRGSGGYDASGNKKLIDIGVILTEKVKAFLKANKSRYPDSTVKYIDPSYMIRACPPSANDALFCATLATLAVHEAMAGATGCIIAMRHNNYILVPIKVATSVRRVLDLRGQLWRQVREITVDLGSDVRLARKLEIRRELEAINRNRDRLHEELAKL
Method in brief: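 Luminescence from ADP-Glo reports ADP generated as T. brucei PFK (1.25 nM) phosphorylates 0.5 mM fructose-6-phosphate using 0.1 mM ATP. Reactions ran 45 min at room temperature, pH 8.0.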

[2] = target: Ubiquitin carboxyl-terminal hydrolase 1 (Homo sapiens) (UniProt O94782); experiment: Inhibitors of USP1/UAF1: Pilot qHTS (AID 504865); also: nearly all actives have a fitted effect of over 35% in size; also: potency is read from the fitted curve at half-maximal effect
Chain of Ubiquitin carboxyl-terminal hydrolase 1 (Homo sapiens) (O94782 whole entry, looked up): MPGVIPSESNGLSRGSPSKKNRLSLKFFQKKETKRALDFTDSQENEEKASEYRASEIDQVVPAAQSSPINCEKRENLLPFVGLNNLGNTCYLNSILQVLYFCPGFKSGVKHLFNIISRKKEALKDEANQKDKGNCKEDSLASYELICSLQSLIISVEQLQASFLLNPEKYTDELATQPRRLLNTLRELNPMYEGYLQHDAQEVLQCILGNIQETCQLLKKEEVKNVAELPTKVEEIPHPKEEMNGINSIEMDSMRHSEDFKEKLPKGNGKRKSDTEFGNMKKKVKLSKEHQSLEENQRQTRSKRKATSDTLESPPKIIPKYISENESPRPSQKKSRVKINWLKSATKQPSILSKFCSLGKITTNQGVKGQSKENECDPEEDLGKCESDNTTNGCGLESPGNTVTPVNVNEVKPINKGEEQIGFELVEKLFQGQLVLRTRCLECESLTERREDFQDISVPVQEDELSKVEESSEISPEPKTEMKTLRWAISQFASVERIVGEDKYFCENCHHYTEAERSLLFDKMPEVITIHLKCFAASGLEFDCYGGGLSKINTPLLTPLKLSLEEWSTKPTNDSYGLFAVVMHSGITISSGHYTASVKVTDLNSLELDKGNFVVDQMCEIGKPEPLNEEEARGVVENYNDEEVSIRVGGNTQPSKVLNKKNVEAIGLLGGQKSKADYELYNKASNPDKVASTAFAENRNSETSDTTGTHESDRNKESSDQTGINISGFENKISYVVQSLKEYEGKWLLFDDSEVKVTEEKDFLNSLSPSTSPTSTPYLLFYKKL
Method in brief: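 USP1/UAF1 complex at 1 nM preincubated 15 min at room temperature with compound, then Ub-Rho substrate added at 150 nM final. Fluorescence (480/540 nm) read kinetically in 50 mM HEPES pH 7.8, 0.5 mM EDTA, 1 mM TCEP, 0.1 mg/ml BSA, 0.01% Tween-20.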

[3] = target: Estrogen receptor (Homo sapiens) (UniProt P03372); experiment: qHTS assay for small molecule antagonists of estrogen receptor alpha signaling (AID 588513; active = well fitted curve in the direction sought with a large enough effect in the signal ratio, with a control signal flat, not every such curve was filed as active; the % refers to the signal ratio; also: % is scaled to controls: 0 for no effect and ±100 for the full control effect)
Chain of Estrogen receptor (Homo sapiens) (P03372 whole entry, looked up): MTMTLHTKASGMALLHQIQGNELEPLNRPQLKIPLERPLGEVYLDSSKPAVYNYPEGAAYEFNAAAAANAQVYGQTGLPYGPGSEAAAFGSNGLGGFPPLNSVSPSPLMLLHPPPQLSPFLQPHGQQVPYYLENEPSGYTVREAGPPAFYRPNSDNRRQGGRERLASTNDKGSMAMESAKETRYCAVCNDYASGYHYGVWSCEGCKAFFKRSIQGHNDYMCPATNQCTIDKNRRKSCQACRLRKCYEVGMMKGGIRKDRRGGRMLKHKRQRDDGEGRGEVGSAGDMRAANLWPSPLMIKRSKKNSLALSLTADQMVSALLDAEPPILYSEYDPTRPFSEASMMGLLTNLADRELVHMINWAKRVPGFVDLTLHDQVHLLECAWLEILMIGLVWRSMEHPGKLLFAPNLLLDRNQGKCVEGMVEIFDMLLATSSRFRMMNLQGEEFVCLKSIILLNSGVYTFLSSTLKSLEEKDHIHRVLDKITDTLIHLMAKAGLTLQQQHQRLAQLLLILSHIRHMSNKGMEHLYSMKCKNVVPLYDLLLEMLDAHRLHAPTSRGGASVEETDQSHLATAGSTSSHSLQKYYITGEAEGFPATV
Method in brief: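 ER-alpha-UAS-bla GripTite HEK 293 cells in 2% charcoal/dextran-treated FBS medium; compounds titrated (1:2, duplicate), then stimulated with 0.5 nM 17-beta-estradiol for 18 h at 37C. CCF4 beta-lactamase fluorescence; Hill-fit IC50 and efficacy.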

[4] = target: Bile acid receptor (Homo sapiens) (UniProt Q96RI1); experiment: qHTS assay for small molecule antagonists of farnesoid X receptor signaling (AID 588526; calls by dose curve; also: % is scaled to controls: 0 for no effect and ±100 for the full control effect)
Chain of Bile acid receptor (Homo sapiens) (Q96RI1 whole entry, looked up): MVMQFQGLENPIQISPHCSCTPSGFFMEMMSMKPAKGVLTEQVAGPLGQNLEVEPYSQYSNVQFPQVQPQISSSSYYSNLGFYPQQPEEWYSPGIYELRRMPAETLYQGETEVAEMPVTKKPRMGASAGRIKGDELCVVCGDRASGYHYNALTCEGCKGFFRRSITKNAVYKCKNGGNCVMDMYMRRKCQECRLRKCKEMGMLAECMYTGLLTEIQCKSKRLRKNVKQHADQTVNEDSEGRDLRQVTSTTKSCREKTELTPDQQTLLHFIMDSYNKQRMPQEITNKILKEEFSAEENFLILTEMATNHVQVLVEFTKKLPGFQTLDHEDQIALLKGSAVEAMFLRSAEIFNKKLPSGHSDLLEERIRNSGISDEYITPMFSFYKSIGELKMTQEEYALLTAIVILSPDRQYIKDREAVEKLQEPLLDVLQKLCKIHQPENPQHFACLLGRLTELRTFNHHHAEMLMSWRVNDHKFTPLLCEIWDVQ
Method in brief: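 Antagonist mode: titrated compounds tested against chenodeoxycholic acid stimulation (normalized to 50 uM CDCA and DMSO) in GeneBLAzer HEK293T cells for 16 h. Beta-lactamase read by CCF4 fluorescence; IC50 from Hill fits.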

[5] = target: Glucocorticoid receptor (Homo sapiens) (UniProt P04150); experiment: qHTS assay for small molecule agonists of glucocorticoid receptor signaling (AID 588532; active = well fitted curve in the direction sought with a large enough effect in the signal ratio, with a control signal flat; the % refers to the signal ratio;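 also: 100% = dexamethasone at 0.1 µM and 0% = DMSO only wells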); details: HeLa MMTV-bla, beta-lactamase ratio, agonist, 18 h; stronger effect = higher value; percent of dexamethasone control, DMSO zero
Chain of Glucocorticoid receptor (Homo sapiens) (P04150 whole entry, looked up): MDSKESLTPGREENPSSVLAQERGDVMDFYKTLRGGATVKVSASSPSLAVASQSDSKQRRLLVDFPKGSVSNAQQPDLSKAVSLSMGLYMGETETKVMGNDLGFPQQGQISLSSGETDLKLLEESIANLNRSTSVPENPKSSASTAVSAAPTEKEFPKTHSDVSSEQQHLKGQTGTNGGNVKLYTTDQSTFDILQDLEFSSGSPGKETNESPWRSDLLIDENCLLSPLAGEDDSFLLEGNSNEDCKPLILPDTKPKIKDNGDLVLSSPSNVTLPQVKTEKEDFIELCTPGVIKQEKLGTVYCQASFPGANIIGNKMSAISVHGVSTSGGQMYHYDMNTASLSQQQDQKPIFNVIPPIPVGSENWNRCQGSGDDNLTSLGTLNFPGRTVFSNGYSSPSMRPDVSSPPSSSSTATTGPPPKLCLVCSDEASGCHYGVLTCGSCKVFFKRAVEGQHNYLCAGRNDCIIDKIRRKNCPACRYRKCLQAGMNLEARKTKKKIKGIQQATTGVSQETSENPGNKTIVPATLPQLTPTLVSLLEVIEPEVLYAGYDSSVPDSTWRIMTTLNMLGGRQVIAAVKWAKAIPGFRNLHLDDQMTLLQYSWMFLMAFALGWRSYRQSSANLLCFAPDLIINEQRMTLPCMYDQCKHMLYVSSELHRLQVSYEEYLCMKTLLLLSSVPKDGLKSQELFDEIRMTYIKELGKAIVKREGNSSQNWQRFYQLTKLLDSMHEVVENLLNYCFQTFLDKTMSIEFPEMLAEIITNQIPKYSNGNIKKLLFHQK
Method in brief: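 Cells were plated and rested 3-5 h at 37 C, compounds were added in titration and incubated 18 h, then CCF4 substrate was loaded for 2 h at RT before reading blue/green fluorescence. EC50 came from Hill-equation fitting.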

[6] = Validation screen for small molecules that induce genotoxicity in human embryonic kidney (HEK293T) cells expressing luciferase-tagged ELG1 (AID 493106); also: 0% is about no effect
Method in brief: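 HEK293T cells expressing luciferase-tagged ELG1, 2,000 cells/well, exposed to compound 16 hr at 37 °C, 5% CO2. Luciferase read after ONE-Glo, 30 min at room temperature; increased signal indicates genetic stress.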

[7] = target: ATPase family AAA domain-containing protein 5 (Homo sapiens) (UniProt Q96QE3); experiment: Validation screen for small molecules that inhibit ELG1-dependent DNA repair in human embryonic kidney (HEK293T) cells expressing luciferase-tagged ELG1 (AID 493107); also: nearly all actives have a fitted effect of over 70% in size; also: potency is read from the fitted curve at half-maximal effect
Method in brief: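 HEK293T cells expressing luciferase-tagged ELG1, 2,000 per well, treated with 5-fluorouridine plus compound for 16 h at 37 C. ONE-Glo luminescence after 30 min at room temperature reports ELG1 reporter level.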

[8] = target: Thyrotropin-releasing hormone receptor (Homo sapiens) (UniProt P34981); experiment: qHTS for Small Molecule Agonists and Allosteric Enhancers of Human TRH Receptor: Validation Screen for Agonists (AID 493127;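 active = calcium activation more than 3 SD above the typical response in the agonist read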; also: 0% is about no effect); details: TRH receptor agonist cell assay; at 2 µM; stronger effect = higher value
Chain of Thyrotropin-releasing hormone receptor (Homo sapiens) (P34981 whole entry, looked up): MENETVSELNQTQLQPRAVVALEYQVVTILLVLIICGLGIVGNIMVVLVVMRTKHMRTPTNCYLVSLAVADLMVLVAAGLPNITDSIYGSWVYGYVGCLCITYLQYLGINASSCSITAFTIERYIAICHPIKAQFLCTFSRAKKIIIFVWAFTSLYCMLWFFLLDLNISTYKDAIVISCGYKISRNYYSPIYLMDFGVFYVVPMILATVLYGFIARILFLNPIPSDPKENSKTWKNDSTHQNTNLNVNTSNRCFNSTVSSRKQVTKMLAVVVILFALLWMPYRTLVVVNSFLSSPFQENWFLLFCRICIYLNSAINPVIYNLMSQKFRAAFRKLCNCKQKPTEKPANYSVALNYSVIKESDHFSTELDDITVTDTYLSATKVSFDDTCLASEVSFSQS
Method in brief: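 TRHR cells loaded with fluo-8 calcium dye; FDSS kinetic fluorescence (Ex 480/Em 530) read at 1 s/cycle after 23 nL compound addition. Agonist-mode calcium response recorded before the 10 nM TRH (EC20) addition.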

[9] = qHTS for Inhibitors of Cell Surface uPA Generation: Validation Assay (AID 493164); also: 0% is about no effect
Method in brief: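 RAW 264.7 cells (4000/well) were plated overnight, then exposed for 18 h at 37 C, 5% CO2 to compounds in a 7-point 1:5 titration (2.45 nM–38.3 uM final). Intracellular ATP was read by ATP-Lite luminescence.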

[10] = target: Galactokinase (Homo sapiens) (UniProt P51570); experiment: qHTS Validation Assay for Inhibitors of Human Galactokinase (GALK) (AID 493189); also: 0% is about no effect
Method in brief: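 GALK (5 nM) with 35 uM ATP and 100 uM galactose in HEPES pH 8.0 with MgCl2, NaCl, DTT and BSA. Reaction ran 1 h at room temperature. Residual ATP read by Kinase-Glo Plus luminescence.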

[11] = Validation screen for small molecules that induce DNA re-replication in SW480 colon adenocarcinoma cells (AID 504364); also: 0% is about no effect
Method in brief: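 SW480 cells (250/well) exposed 48 h at 37 C, 5% CO2, then Hoechst-stained 40 min. Nuclear DNA content imaged by fluorescence scanning (405 nm excitation, 500-530 nm emission); re-replication scored as increased nuclei with elevated intensity.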

[12] = target: Peptidyl-prolyl cis-trans isomerase NIMA-interacting 1 (Homo sapiens) (UniProt Q13526); experiment: qHTS Validation Assay to Find Inhibitors of Pin1 (AID 504536; active = well fitted inhibition curve with a large enough effect in the polarisation, with a control signal flat, not every such curve was filed as active; the % refers to the polarisation;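 also: 0% = full Pin1 enzyme wells and -100% = no-enzyme wells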)
Chain of Peptidyl-prolyl cis-trans isomerase NIMA-interacting 1 (Homo sapiens) (Q13526 whole entry, looked up): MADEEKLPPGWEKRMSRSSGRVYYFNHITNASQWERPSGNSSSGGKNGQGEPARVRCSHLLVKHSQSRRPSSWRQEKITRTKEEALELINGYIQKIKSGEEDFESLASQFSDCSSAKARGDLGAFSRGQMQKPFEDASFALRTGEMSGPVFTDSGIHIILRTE
Method in brief: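 Fluorescence polarization competition: compounds (titration) displace HiFluor-488-labeled Pin1-1b peptide from Pin1 (0.3 uM final) in pH 7.5 HEPES buffer with DTT, 10 min at room temperature; %Activity normalized to no-enzyme wells, curves fitted.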

[13] = target: Phosphoglycerate kinase, glycosomal (Trypanosoma brucei brucei) (UniProt P07378); experiment: qHTS Validation Assay to Find Inhibitors of Phosphoglycerate Kinase (AID 504547);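 also: control wells lack PGK and mark full inhibition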
Chain of Phosphoglycerate kinase, glycosomal (Trypanosoma brucei brucei) (P07378 whole entry, looked up): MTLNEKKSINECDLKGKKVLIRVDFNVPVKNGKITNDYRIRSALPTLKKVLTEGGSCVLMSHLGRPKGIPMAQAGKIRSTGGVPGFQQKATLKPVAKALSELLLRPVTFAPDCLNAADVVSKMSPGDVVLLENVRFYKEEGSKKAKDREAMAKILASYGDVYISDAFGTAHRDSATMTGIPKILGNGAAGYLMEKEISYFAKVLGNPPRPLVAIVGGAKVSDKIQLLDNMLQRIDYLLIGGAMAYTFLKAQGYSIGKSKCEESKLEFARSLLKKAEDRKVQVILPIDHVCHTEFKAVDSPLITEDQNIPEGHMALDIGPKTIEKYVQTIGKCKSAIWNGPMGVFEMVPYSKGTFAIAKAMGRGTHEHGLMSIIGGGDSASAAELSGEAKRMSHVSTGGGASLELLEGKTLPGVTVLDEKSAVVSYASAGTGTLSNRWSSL
Method in brief: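 PGK activity was coupled to GAPDH (100nM final), which generates the unstable substrate 1,3-bisphosphoglycerate in-well. Reactions ran 60 minutes at room temperature in 100mM TEA pH 7.6, 5mM MgCl2, 0.01% Tween-20, then Kinase-Glo Plus luminescence was read.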

[14] = target: phosphoglycerate mutase (Leishmania major) (UniProt Q4Q090); experiment: qHTS Validation Assay to Find Inhibitors of Phosphoglycerate Mutase (AID 504548); also: series mostly up to about 58 µM; % is scaled to controls: 0 for no effect and ±100 for the full control effect
Chain of phosphoglycerate mutase (Leishmania major) (Q4Q090 1-553): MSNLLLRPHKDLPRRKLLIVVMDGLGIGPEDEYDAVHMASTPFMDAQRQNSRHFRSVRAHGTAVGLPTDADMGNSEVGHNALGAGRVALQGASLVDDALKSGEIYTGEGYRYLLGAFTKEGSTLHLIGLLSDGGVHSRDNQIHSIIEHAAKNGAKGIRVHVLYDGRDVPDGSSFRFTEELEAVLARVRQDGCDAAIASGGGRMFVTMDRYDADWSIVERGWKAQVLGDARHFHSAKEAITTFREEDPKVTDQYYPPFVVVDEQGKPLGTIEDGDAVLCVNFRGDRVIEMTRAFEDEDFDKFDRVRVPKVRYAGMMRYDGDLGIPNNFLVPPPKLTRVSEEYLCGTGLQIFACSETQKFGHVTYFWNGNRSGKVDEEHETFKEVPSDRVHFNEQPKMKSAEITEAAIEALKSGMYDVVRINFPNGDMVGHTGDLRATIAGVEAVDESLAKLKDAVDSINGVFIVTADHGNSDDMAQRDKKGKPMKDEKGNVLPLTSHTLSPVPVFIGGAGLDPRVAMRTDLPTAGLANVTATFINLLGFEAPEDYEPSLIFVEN
Method in brief: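 Luminescent end-point read-out via Kinase-GloPlus after a 10-minute development. Reaction: 1.25nM Leishmania major PGAM with substrate and compound, 45 minutes at room temperature in TEA buffer (pH 7.6) with MgCl2 and Tween-20.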

[15] = qHTS for Inhibitors of ATXN expression: Validation of Cytotoxic Assay (AID 588349); also: potency is read from the fitted curve at half-maximal effect
Method in brief: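 HEK293 cells treated with titrated compound for 72 hr at 37 degrees C; viability read as intracellular ATP by CellTiter Glo luminescence.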

[16] = qHTS for Inhibitors of ATXN expression: Validation (AID 588378); also: nearly all actives have a fitted effect of over 75% in size; also: potency is read from the fitted curve at half-maximal effect
Method in brief: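 HEK293 cells carrying ATXN2-firefly luciferase reporter, treated with compound 24 h at 37 °C. Viability read first by CellTiter-Fluor (405/525 nm), then reporter expression by Bright-Glo luminescence; controls were a known ATXN2 expression inhibitor and a luciferase inhibitor.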

[17] = Nrf2 qHTS screen for inhibitors: Validation (AID 493153; active = well fitted inhibition curve with a large enough effect in the main read-out, with a control signal flat, not every such curve was filed as active); details: Potency: luciferase luminescence; viability change: measured here: cytotoxicity max response
Method in brief: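 A549 cells carrying ARE-firefly luciferase reporter, 5000 cells/well in 5% FBS OPTI-MEM, treated with compound over a concentration series for 18-24 h at 37 C. Luciferase luminescence gave Nrf2 activity; CellTiter-Fluor fluorescence gave viability.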

CNS(=O)(=O)Cc1ccc2[nH]cc(CCN(C)C)c2c1
inactive: Potency [1] | Potency [2]

CC1=NN(c2ccccc2)C(=O)C1
inactive: Potency [1] | Potency [2] | Potency [3] | outcome [4]

COc1ccc(-c2ccc3cc(C(=O)O)ccc3c2)cc1C12CC3CC(CC(C3)C1)C2
active: Potency [1] 15.8 µM | Potency [2] 79.4 µM

COC(=O)Nc1nc2ccc(C(=O)c3ccccc3)cc2[nH]1
inactive: Potency [1] | Potency [2]

CC(C)Cn1cnc2c(N)nc3ccccc3c21
inactive: Potency [1] | Potency [2]

COC(=O)Nc1nc2ccc(Sc3ccccc3)cc2[nH]1
inactive: Potency [1] | Potency [2]

CCOC(=O)c1ccc(OC(=O)CCCCCN=C(N)N)cc1
inactive: Potency [1] | Potency [2]

CNC1CCCN(c2c(F)cc3c(=O)c(C(=O)O)cn(C4CC4)c3c2OC)C1 (stereo unspecified)
inactive: Potency [1] | Potency [2]

C[C@]12C=CC(=O)C=C1CC[C@@H]1[C@@H]2C(=O)C[C@@]2(C)[C@H]1CC[C@]2(O)C(=O)CO
inactive: Potency [1] | Potency [2] | Potency [3]

NC(N)=NC(N)=NCCc1ccccc1
inactive: Potency [1] | Potency [2] | Potency [3] | activation [5] 10% and -5.38%

S=P(N1CC1)(N1CC1)N1CC1
inactive: Potency [1] | Potency [2] | Potency [3] | outcome [4] | activation [5] -9.54%

COc1cc2c(Nc3ccc(Br)cc3F)ncnc2cc1OCC1CCN(C)CC1
inactive: Potency [1] | Potency [2]

Cc1ccc(S(=O)(=O)N[C@@H](Cc2ccccc2)C(=O)CCl)cc1
inactive: outcome [6] | activation [8] 2.5% | outcome [9] | outcome [10] | outcome [11] | outcome [12] | Potency [13] | outcome [14]
active: Potency [7] 14.6 µM | Potency [2] 44.7 µM | Potency [15] 14.1 µM | Potency [16] 22.4 µM

COc1nc(N)nc2c1ncn2[C@@H]1O[C@H](CO)[C@@H](O)[C@@H]1O
active: Potency [2] 22.4 µM

CC1=C(C(=O)O)N2C(=O)[C@@H](NC(=O)C(N)c3ccccc3)[C@H]2SC1 (stereo partly specified)
inactive: outcome [6] | Potency [7] | activation [8] 0% | Potency [17] | outcome [9] | outcome [10] | outcome [11] | Potency [13] | outcome [14] | Potency [2] | Potency [15] | Potency [16]
3.05%: viability change [17]

CCN(CC)CC#CCOC(=O)C(O)(c1ccccc1)C1CCCCC1 (stereo unspecified)
inactive: outcome [6] | Potency [7] | activation [8] -7.56% | Potency [17] | outcome [9] | outcome [11] | outcome [12] | Potency [13] | outcome [14] | Potency [2] | Potency [16]
-11.3%: viability change [17]

O=C(O)c1cccnc1
inactive: Potency [2]

CCCCS(=N)(=O)CCC(N)C(=O)O (stereo unspecified)
4.08%: viability change [17]
inactive: outcome [6] | Potency [7] | activation [8] -2.38% | Potency [17] | outcome [9] | outcome [10] | outcome [11] | outcome [12] | Potency [13] | outcome [14] | Potency [2] | Potency [15] | Potency [16]

CCc1cc(C(N)=S)ccn1
inactive: Potency [2] | activation [5] 1.04%

COc1c(N2CCNC(C)C2)c(F)cc2c(=O)c(C(=O)O)cn(C3CC3)c12 (stereo unspecified)
inactive: Potency [2]

COc1cc2nc(N3CCCN(C)CC3)nc(NC3CCN(Cc4ccccc4)CC3)c2cc1OC
inactive: outcome [6] | outcome [9] | outcome [12] | Potency [13] | outcome [14] | Potency [2]
active: Potency [7] 25.9 µM | Potency [16] 7.94 µM

CCN1CCCC1CNC(=O)c1cc(S(N)(=O)=O)ccc1OC (stereo unspecified)
inactive: outcome [6] | activation [8] 0.25% | Potency [17] | outcome [9] | outcome [10] | outcome [11] | outcome [12] | Potency [13] | outcome [14] | Potency [2] | Potency [15] | Potency [16]
7.94%: viability change [17]

NNC(=O)c1ccncc1
inactive: Potency [2] | Potency [3] | activation [5] -1.09%

NC(=O)c1cccc(N)c1
9.41%: viability change [17]
inactive: outcome [6] | Potency [7] | activation [8] 1.12% | Potency [17] | outcome [9] | outcome [10] | outcome [11] | outcome [12] | Potency [13] | outcome [14] | Potency [2] | Potency [15] | Potency [16]
